Test results published in PubChem BioAssay AID588436 (Broad Institute, 2011).
Screen size: about 350,000 compounds; about 550 (0.16%) were called active. Many of the other results were omitted from the sample, so actives are more common in it than they were. Values without a mark were called inactive. No stated cut-off is given here; in the data, active means activation mostly above about 9.7% (no sharp cut-off); inconclusive means no clear call, values can overlap the other calls; inactive means mostly below about 3.7%.

Assay: induces V. cholerae light production without autoinducers, primary screen, BH1578 luxS cqsA deficient, single point (AID 588436)
Conditions: V. cholerae BH1578 lux reporter, luminescence, 6 h, at 18.7 µM; active compounds read high

SMILES | activation
COc1ccccc1C(=O)NCCn1cc(SCC(=O)NCc2ccco2)c2ccccc21 | -0.41%
COc1ccccc1C(=O)NC(CCSC)C(=O)NNC(=O)c1csc(N2CCOCC2)n1 (stereo unspecified) | inactive
CN(CCc1ccccc1)c1ccc([N+](=O)[O-])cn1 | inactive
Cc1ccc(C)c(NC(=O)c2cc(-c3cc(C)cc(C)c3O)n[nH]2)c1 | 1.16%
O=C(Nc1ccc2ccccc2c1)Nc1ccc2snnc2c1 | inactive
COc1ccc(C(C#N)N2N=C(C)CC2(C)C)cc1 (stereo unspecified) | inactive
CCN(CC(=O)NCc1ccc(Cl)cc1)C(=O)CSc1ccccc1 | 39.3% (active)
Cc1ccc(CNC(=O)C2CCCN2S(=O)(=O)c2ccc3c(c2)C(C)(C)C(=O)N3C)cc1 (stereo unspecified) | -0.135%
CCC(=O)Nc1ccc(S(=O)(=O)NCC2CCCO2)cc1 (stereo unspecified) | -0.618%
COc1ccc2[nH]c(=O)c(CNc3ccc(C)c(C)c3)cc2c1 | 16.7% (active)
O=C(COc1coc(CN2CCN(c3ccccc3F)CC2)cc1=O)N1CCc2ccccc21 | -0.376%
Cc1cc(C)c(S(=O)(=O)N(C)CC(=O)NCC2CCCO2)c(C)c1 (stereo unspecified) | -0.212%
CCC(=O)N1c2ccc(S(=O)(=O)NCc3ccco3)cc2CC1C (stereo unspecified) | -0.345%
CN(CC(=O)NC1CCCCC1)S(=O)(=O)c1cccc2cccnc12 | -0.233%
CN(CC(=O)Nc1ccc(OC(F)(F)F)cc1)C(=O)C1CCC1 | 18.8% (active)
COc1cc(OC)cc(C(=O)Nc2ccc(-c3nc4ccccc4o3)c(O)c2)c1 | -1.79%
COc1ccc(NC(=O)CN2C(=O)C(c3ccccc3)=NC23CCCCCC3)cc1OC | -0.396%
CCCCNC(=O)Cn1nc(C)c(S(=O)(=O)N2CCOCC2)c1C | inactive
Cc1cc(=O)oc2cc(OC(C)C(=O)Nc3ccc(N4CCOCC4)cc3)ccc12 (stereo unspecified) | inactive
Cn1nnnc1NCc1ccc(Cl)c(Cl)c1 | inactive
Cc1cccc(CN2CCC(n3nccc3NC(=O)c3ccccc3C)CC2)n1 | -0.82%
CC(C)Cc1ccc(S(=O)(=O)N2CCN(C(=O)c3ccco3)CC2)cc1 | -6.25%
Cc1cc(C(=O)OCC(=O)Nc2ccccc2Cl)c(C)o1 | 11.9%
CC(C)n1ncc2c(C(=O)N3CCN(Cc4cccs4)CC3)cc(C3CC3)nc21 | -0.459%

SMILES | activation
Cc1ccc(C(=O)N/N=C/c2sc(=O)n(Cc3cccc(C(=O)O)c3)c2Cl)cc1 | 0.645%
CCC1CCCCN1C(=O)Nc1cccc(NC(=O)N2CCCCC2CC)c1 (stereo unspecified) | inactive
O=C(CN1CCCCCC1)Nc1ccc(Br)cc1Br | -7.69%
NNC(=O)c1nnn(-c2nonc2N)c1CN1CCCC1 | 67.1% (active)
Cc1ccsc1C(=O)N[C@@H](C)c1nnc2ccccn12 | -5.76%
COc1ccc(S(=O)(=O)N2CCN(c3cnccn3)CC2)cc1 | 42.2% (active)
O=S(=O)(NC1CCCCC1)c1ccc(F)c2ccccc12 | -0.148%
CCNC(=O)C1(C)CCN(Cc2ccc(C(=O)OCC)o2)C1 (stereo unspecified) | -0.406%
CCCCCCn1c(=O)n2n(c1=O)C[C@]1(OC(=O)NCc3ccc(OC)c(OC)c3)CN(S(=O)(=O)c3ccc(C)cc3)C[C@]1(O)C2 | -2.08%
CC(=O)OCCN(CCCn1c(-c2ccncc2)nc2ccccc21)c1nc(-c2ccc(C)cc2)cs1 | -0.447%
CCNC(=S)Nc1ccc(OC(F)(F)F)cc1 | 20.7% (active)
COC(=O)c1c(C(=O)OC)c2n(c1C)CCS2 | -0.577%
O=C(O)CCCCCCCCc1cn(CN2C(=O)c3ccccc3C2=O)nn1 | -0.601%
CC1CN(C(=O)CN2C(=O)NC(C)(c3ccccc3)C2=O)CC(C)O1 (stereo unspecified) | inactive
CCOc1ccc(Oc2nc(C)cc(OC)n2)nn1 | -0.469%
CC(CN1CCCCC1)c1ccccc1 (stereo unspecified) | inactive
COc1ccc(S(=O)(=O)N2CCSCC2)cc1 | inactive
COc1cccc(NC(=O)COC(=O)/C=C/c2ccco2)c1 | inactive
CC(C)CNC(=O)COC(=O)/C=C/c1ccccc1[N+](=O)[O-] | 13.6%
NC(c1csc(NC(=O)Nc2cccc(C(F)(F)F)c2)n1)C1CCCCC1 (stereo unspecified) | inactive
O=C(O)CCSc1nnc(-c2ccccc2)n1-c1ccccc1 | 4%
OCCN1CCN(CCO)C1=S | -0.805%
CN(C)c1ccc(CNC23CN4CN(CN(C4)C2)C3)cc1 | 54% (active)
O=C(C1CCCN(S(=O)(=O)c2ccccc2)C1)N1CCN(c2ccc(F)cc2)CC1 (stereo unspecified) | inactive

SMILES | activation
COc1cc(C(=O)NCC(=O)NCCSc2ccc(Br)cc2)cc(OC)c1OC | inactive
CC(=O)Nc1cccc(-c2cc3nc(NCc4cccnc4)n(C)c(=O)c3s2)c1 | inactive
CCn1c2c(c3ccc(OC)cc31)CCCC2=O | inactive
O=C(NCc1cccs1)c1ccc(CS(=O)Cc2ccccc2Cl)o1 (stereo unspecified) | -3.95%
CCN(CC(=O)NCc1ccc(Cl)cc1)C(=O)c1c(C)noc1C | inactive
COc1ccc(S(=O)(=O)N(C)C[C@H]2Oc3c(NC(=O)Nc4ccc5c(c4)OCO5)cccc3C(=O)N([C@H](C)CO)C[C@@H]2C)cc1 | 1.22%
Cc1nc(-c2ccc(Cl)cc2)sc1C(=O)CBr | -3.57%
CS(=O)(=O)c1sc(C(=O)NC(=S)Nc2ccc(OC(F)(F)F)cc2)c2c1C=CCC2 | 0.546%
COc1ccc(-c2cc(C)nc3nc(N)nn23)cc1 | -1.41%
CN(C)c1ccc(CNC2C3CC4CC(C3)CC2C4)cc1 (stereo unspecified) | -0.358%
Cc1c(C(=O)O)nnn1-c1nonc1N | 1.08%
COc1ccccc1-c1cnn2c(N3CCOCC3)cc(C)nc12 | -0.198%
c1ccc(Cc2cc[n+](Cc3ccccc3)cc2)cc1 | -0.465%
CCOc1ccc(OCc2cccc(C(=O)N(CC)CC)c2)cc1 | -0.345%
COc1ccc2[nH]c(=O)c(CN(CC3CCCO3)C(=O)Nc3ccccc3)cc2c1 (stereo unspecified) | -0.239%
O=S(=O)(c1cccc(C(F)(F)F)c1)N1CCN(c2cnccn2)CC1 | inactive
CCCCNC(=O)C1CCCN(S(=O)(=O)c2ccc(S(=O)(=O)NCC(C)C)cc2)C1 (stereo unspecified) | -0.448%
OC[C@@H]1CN(Cc2cccs2)C[C@H](n2cnc3c(Nc4ccccc4)ncnc32)O1 | -0.66%
Cc1onc(-c2ccccc2)c1C(=O)N1CCOCC1 | 16.7% (active)
O=C(O)C1CCCN1c1nc(Cl)ccc1[N+](=O)[O-] (stereo unspecified) | inactive
Cc1cc(C)c(C#N)c(SCC(=O)NN2CC(=O)N(c3ccccc3F)CC2=O)n1 | 2.85%
COc1ccc(CNc2nnnn2C)cc1 | 25.8% (active)
CS(=O)(=O)N1CCCC(C(=O)Nc2ccccc2C(F)(F)F)C1 (stereo unspecified) | -3.85%
CCOC(=O)C1(CCOc2ccccc2)CCN(Cc2ccc(C#CCCO)cc2)CC1 | inactive

SMILES | activation
COC(=O)c1ccc(CNC(=O)Cn2cc(C)c(=O)[nH]c2=O)cc1 | -1.31%
CCN(CC(=O)Nc1cc(Cl)ccc1C)C(=O)CSCc1ccccc1 | 1.13%
COc1ccc(N2C(=O)NC(NS(=O)(=O)c3ccc(Cl)cc3)(C(F)(F)F)C2=O)cc1 (stereo unspecified) | 0.575%
CCCS(=O)(=O)N1CCCC(C(=O)N2CCN(c3ccccc3)CC2)C1 (stereo unspecified) | 33.3% (active)
CCCc1ccc(C(=O)[C@@H]2[C@@H](C(C)=O)N3c4ccc(F)cc4C=C[C@@H]3[C@@]23C(=O)Nc2ccccc23)cc1 | -0.383%
CCc1nc2c(OCCOc3ccccc3)cccn2c1N(C=O)Cc1ccc(OC)cc1 | 4.55%
CCCCn1nnnc1NCc1cc(OC)c(OC)c(OC)c1 | inactive
CCCC(=O)Nc1ccc2c(c1)nc1n2CCSC1 | -5%
CC(C)CC(=O)N1CCN(Cc2cccc(Cl)c2)CC1 | inactive
CCC(=O)NC(NCC1CCCO1)C(Cl)(Cl)Cl (stereo unspecified) | 16.7% (active)
O=C(Nc1ccc(F)cc1)c1cc2c(s1)CCCC2 | 0.953%
CC(=O)c1ccc(Cc2ncc(C(F)(F)F)cc2Cl)s1 | inactive
O=C(Nc1ccccc1C(=O)N1CCOCC1)c1ccc(Cl)cc1 | -0.216%
COc1ccc(N(CC(=O)NC2CCCCC2)C(=O)CNC(=O)c2ccco2)c(OC)c1 | 16.7% (active)
CCC(=O)c1c[nH]c(C(=O)NCC2CCCO2)c1 (stereo unspecified) | -0.144%
COc1cc(N/C=C2\CC(=O)NC(C)=C2C#N)cc(OC)c1OC | -0.38%
COc1ccc(NC(=O)CN(C)C(=O)CNC(=O)C2CCCCC2)cc1 | 1.72%
O=C(Nc1ccc2oc(-c3ccccc3F)nc2c1)c1ccco1 | 0.203%
COc1ccc2c(c1)c(C(=O)N/N=C/c1cccs1)c(C)n2C | -0.575%
COc1ccccc1CN1CCN(C(=O)Cc2ccccc2)CC1 | inactive
Cc1ncoc1C(=O)NCCC(c1ccccc1)c1ccccc1 | inactive
Cc1nn(C)c(C)c1S(=O)(=O)N1CCC(CO)(Cc2ccc(Cl)cc2)CC1 | -0.416%
COc1cccc(-n2c(N)cc(=O)nc2SCC(=O)Nc2cc(C)on2)c1 | 0.462%
COc1ccc(N2CCN(C(=O)c3cn(C)c4ccc(S(=O)(=O)N5CCOCC5)cc4c3=O)CC2)cc1 | 1.02%
